The whole screen tested about 340,000 compounds, of which about 2,100 (0.62%) were called active. A selection follows. Results with a measured potency or affinity are listed apart. Values without a mark were called inactive.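 How the source made its calls: active means first-screen hits whose inhibition reached a set limit at any dose in the follow-up dose series; inconclusive means inhibition above the set first-screen limit but never retested; inactive means the rest.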
Biological target: Rac GTPase-activating protein 1 (Homo sapiens) (UniProt Q9H0H5)
Sequence (Q9H0H5 whole entry, looked up): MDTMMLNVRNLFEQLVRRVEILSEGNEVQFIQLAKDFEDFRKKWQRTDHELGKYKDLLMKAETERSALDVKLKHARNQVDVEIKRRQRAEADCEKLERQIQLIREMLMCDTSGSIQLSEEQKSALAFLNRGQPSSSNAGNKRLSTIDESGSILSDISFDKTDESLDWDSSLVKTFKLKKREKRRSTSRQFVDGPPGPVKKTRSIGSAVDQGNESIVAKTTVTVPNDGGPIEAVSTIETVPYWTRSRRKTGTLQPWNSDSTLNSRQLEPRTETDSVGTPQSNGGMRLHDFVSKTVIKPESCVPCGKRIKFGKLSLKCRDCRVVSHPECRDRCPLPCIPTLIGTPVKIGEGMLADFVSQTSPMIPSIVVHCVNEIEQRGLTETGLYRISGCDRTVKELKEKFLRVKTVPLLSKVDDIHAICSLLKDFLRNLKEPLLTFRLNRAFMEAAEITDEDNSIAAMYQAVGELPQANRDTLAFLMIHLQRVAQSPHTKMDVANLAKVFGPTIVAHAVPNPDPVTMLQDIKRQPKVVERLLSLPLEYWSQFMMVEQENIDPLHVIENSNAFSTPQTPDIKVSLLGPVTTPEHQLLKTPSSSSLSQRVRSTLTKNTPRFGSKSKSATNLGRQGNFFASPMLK
Experiment: MgcRacGAP GTPase-activating activity inhibitors, confirmation, biochemical, ADP Hunter fluorescence, primary and confirmatory (AID 624330);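 further: fluorescence reports GDP produced by GAP-driven GTP hydrolysis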
Conditions: MgcRacGAP-stimulated Rac1 GTP hydrolysis, at 30 µM, stronger effect = higher value, GST-tagged Rac1 F28L mutant substrate

Row | Compound | inhibition [%]
1 | O=C(c1ccc(Cl)c(Cl)c1)c1cc(-c2ccccn2)c(N2CCOCC2)s1 | 6.1
2 | COc1ccc(-c2cc(C(=O)N3CCN(c4ccccc4)CC3)c3ccccc3n2)cc1 | -2.68
3 | O=C(c1ccccc1)N1CCN(c2ccccc2)CC1 | 5.43
4 | CC(=O)c1ccc(N2CCN(C(=O)c3ccc(C(=O)c4ccccc4)cc3)CC2)cc1 | -1.4
5 | O=C(c1cc(C2CC2)nn1-c1ccccc1)N1CCN(c2ccccc2O)CC1 | 5.58
6 | COc1ccc(N2CCN(C(=O)c3cc(C4CC4)nn3-c3ccccc3)CC2)cc1 | 27.4
7 | Cc1ccc(-c2cc(C(=O)N3CCN(c4ccccc4O)CC3)c3ccccc3n2)cc1 | 2.39
8 | O=C(c1ccc(Cl)c(S(=O)(=O)N2CCCC2)c1)N1CCN(c2ccc(F)cc2)CC1 | 6.75
9 | O=C(c1ccc(Cl)c(S(=O)(=O)N2CCCCC2)c1)N1CCN(c2ccccc2)CC1 | 11.4
10 | CCOC(=O)c1c(C)[nH]c(C(=O)N/N=C/c2ccc(OC)c(OC)c2)c1C | -4.46
11 | COc1ccc(NC(=O)c2cccc(NC3=NC4CS(=O)(=O)CC4S3)c2)cc1Cl (stereo not given) | 10.8
12 | CCc1nnc(N/N=C\c2ccc(OC(C)=O)c(OC)c2)n1N | 10.6
13 | CCC1(CC)C(=O)N(c2ccccc2)C(=N)N(c2ccccc2)C1=O | -9.62
14 | N#Cc1cccc(NC(=O)CN2CCN(Cc3ccccc3)CC2)c1 | 10.1
15 | Cc1nc(N)c2c(Cc3cccc4ccccc34)nn(C(C)(C)C)c2n1 | 2.87
16 | COc1ccccc1CN(C)C(=O)c1sccc1-c1ccccc1 | -0.12
17 | Cc1ccc(/C(N)=N/OC(=O)c2ccc3ccccc3c2)cc1 | 7.71
18 | O=C(NCCCN1CCOCC1)c1cc(-c2ccc(F)cc2)on1 | 5.56
19 | C/C(=N/NC(=O)CNC(=O)c1cccs1)c1ccc(Cl)cc1 | 5.28
20 | COc1ccc(N=Cc2c(O)ccc3ccccc23)cc1 | 14.5

Row | Compound | inhibition [%]
21 | COc1ccc2c(c1)Cc1sc(NC(=O)c3ccccc3)nc1-2 | 15.1
22 | COc1ccc2c(c1)CCc1sc(NC(=O)c3ccco3)nc1-2 | 9.86
23 | COc1cccc(C=Nc2ccc3c(c2)CCC3)c1O | 6.65
24 | COc1cccc(C=Nc2cc(C)on2)c1O | 10.4
25 | Oc1ccc2ccccc2c1/C=N/c1nc2c(s1)CCCC2 | 16
26 | COc1ccc(Cl)cc1NC(=O)CN(C)C(=O)CCCNC(=O)c1ccc(Cl)cc1 | -0.09
27 | CN(C)CCNC(=S)Nc1ccc(Cl)cc1 | 10.1
28 | CC(=O)c1ccc(OCc2cc(C(=O)N3CC[C@@H]4CCCC[C@H]4C3)no2)cc1 | 8.61
29 | COc1ccccc1NC(=O)CSc1nnc(-c2ccoc2C)n1CC1CCCO1 (stereo not given) | 9.62
30 | CCCN(CCC)Cc1c(C(=O)N/N=C/c2ccoc2)nnn1-c1nonc1N | 6.21
31 | S=C(NC1CCCCC1)N1CCN(C2CCCCC2)CC1 | 6.75
32 | O=C(CSc1nc(Cc2ccccc2)nc2ccccc12)Nc1nc2c(s1)CCCC2 | 18.2
33 | COc1cc(CNc2ccc(N3CCCC3)cc2)ccc1OCc1ccccc1 | 7.32
34 | COc1cc(CNc2ccc(N3CCN(C(C)=O)CC3)cc2)ccc1OCc1ccc(F)cc1 | 28.5
35 | COc1ccc(N2CCN(C(=O)Cc3ccc(OC)c(OC)c3)CC2)cc1 | 21.6
36 | COc1ccc(N2CCN(C(=O)NCc3ccc(OC)c(OC)c3)CC2)cc1 | 23.4
37 | O=C(COc1ccccc1)NCC(c1ccco1)N1CCN(c2ccccc2)CC1 (stereo not given) | -2.01
38 | CCCCCC(=O)Nc1ccc(N2CCOCC2)c(S(=O)(=O)Nc2ccc(OC)cc2)c1 | 10.2
39 | CC(=O)Nc1c(-c2ccccc2)nc2ncccn12 | 16.1
40 | CCN(CC)C(=O)Cn1cc(C(=O)C(=O)N(C)C2CCN(C)CC2)c2ccccc21 | 0.15

Row | Compound | inhibition [%]
41 | Fc1ccc(NC(=S)NCCN2CCOCC2)cc1 | 4.64
42 | COc1cc(/C=N/NC(=S)NCCN2CCOCC2)cc(OC)c1OC | 7.18
43 | S=C(NCCN1CCOCC1)N/N=C/c1ccccc1 | 6.95
44 | S=C(NCCCN1CCOCC1)Nc1ccc(Nc2ccccc2)cc1 | 36.5
45 | COc1cc(OC)c(OC)cc1/C=N/NC(=S)NCCN1CCOCC1 | -4.53
46 | COc1cc(/C=N/NC(=S)NCCN2CCOCC2)cc(OC)c1O | 15.1
47 | O=S(=O)(c1cccc(-c2nc3ccccc3s2)c1)N1CCCC1 | 4.17
48 | Cc1cc(C(=O)N(NC(=O)C(C)C)c2ccccc2)cs1 | 5.75
49 | C=CCn1c(=O)c(C(=O)Nc2ccc(C)cn2)c(O)c2ccccc21 | 7.02
50 | CCOc1ccc(C(C(=O)NCC2CCCO2)N(Cc2ccccc2)C(=O)c2snc(C(N)=O)c2N)cc1 (stereo not given) | 6.27
51 | C=CCc1cc(C=O)cc(OCC)c1O | 4.85
52 | C=CCc1cc(/C=N/n2cnnc2)cc(OCC)c1O | 8.86
53 | CSc1sc2ccccc2[n+]1CCCS(=O)(=O)[O-] | 6.67
54 | CCC(/C=C1\Oc2ccc(OC)cc2N1C)=C\c1sc2ccccc2[n+]1CCCS(=O)(=O)[O-] | 20.6
55 | O=C(COC(=O)c1cc(S(=O)(=O)N2CCOCC2)ccc1Cl)NCc1ccccc1 | -0.98
56 | O=C(COC(=O)/C=C/c1ccc([N+](=O)[O-])cc1)Nc1ccc2[nH]c(=O)[nH]c2c1 | 8.57
57 | COc1ccc(Br)cc1CN(C)CC(=O)NCc1ccc(F)cc1 | 30.8
58 | COc1ccc(Br)cc1CN(C)CC(=O)NCCc1ccc(S(N)(=O)=O)cc1 | -1.98
59 | COc1cccc(CNS(=O)(=O)c2ccc(N3CCCC3=O)cc2)c1 | 1.52
60 | Cc1ccccc1NC(=O)c1cccc(S(=O)(=O)N2CCCCC2)c1 | 3.86

Source: PubChem BioAssay AID624330 (Southern Research Specialized Biocontainment Screening …, 2012)
